The results in this text go back to PubChem BioAssay (NCI).

Each structure is given as a SMILES string. Compounds without any hit were thinned out: in the full panel of roughly 79,000, 15% have a hit. Unmarked numbers belong to inactive results. Active and inactive are the calls of the source. Cut-off read from the data, not from the text of the source: active = growth inhibition above about 70%; inactive = the rest.

Assay [1] is described as follows: NCI Yeast Anticancer Drug Screen. Data for the rad50 strain (AID 155).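 Note: 0% = growth of vehicle-only cultures of the same strain.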 The conditions noted are these: S. cerevisiae rad50 strain growth inhibition, stronger effect = higher value. In short, it runs like this: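 Genetically altered yeast (DNA repair pathway); compound treatment; growth inhibition vs vehicle ctrl.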
Assay [2] in a line: NCI Yeast Anticancer Drug Screen. Data for the mec2-1 strain (AID 157). The conditions noted are these: S. cerevisiae mec2-1 strain, stronger effect = higher value. In short, it runs like this:
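Test agents were screened against the mec2-1 yeast strain, with defined DNA repair or cell cycle alteration. Growth was scored as inhibition against vehicle-only controls.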

Assay [3] can be described thus: NCI Yeast Anticancer Drug Screen. Data for the sgs1 mgt1 strain (AID 161).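 Note: 0% = growth of cultures given vehicle only.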 The conditions noted are these: S. cerevisiae sgs1 mgt1 strain, stronger effect = higher value. The gist of the method: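 Read-out: growth inhibition vs vehicle controls. Cells: mutant yeast strain deficient in DNA damage repair.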
Assay [4] in a line: NCI Yeast Anticancer Drug Screen. Data for the cln2 rad14 strain (AID 165).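 Note: 0% = growth equal to vehicle treated cultures.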 The conditions noted are these: S. cerevisiae cln2 rad14 strain, stronger effect = higher value. In short, it runs like this: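 Growth of compound-exposed yeast (cln2 rad14 genotype) measured and expressed as inhibition relative to vehicle.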
Assay [5] in a line: NCI Yeast Anticancer Drug Screen. Data for the bub3 strain (AID 167). As to conditions: S. cerevisiae bub3 mutant strain, stronger effect = higher value. In short, it runs like this: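 Yeast carrying a defined mutation is treated with each compound, and growth is compared with that of vehicle-exposed cells to give inhibition.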
Assay [6] is described as follows: NCI Yeast Anticancer Drug Screen. Data for the mlh1 rad18 strain (AID 175). The conditions noted are these: S. cerevisiae mlh1 rad18 strain growth inhibition, stronger effect = higher value. In short, it runs like this: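 In this whole-cell yeast screen, a strain with altered DNA damage repair is challenged with compound, and its growth is measured against matched vehicle-treated controls.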

[7] abbreviates: at 5.0 µM (retest, dose inferred, filed as 0.5).
[8] abbreviates: at 50.0 µM (retest, dose inferred, filed as 5.0).

Regarding `COc1cc(C=Nc2ccc(-c3csc(COc4ccccc4)n3)cc2)ccc1N(CCCl)CCCl`, the growth inhibition was 12% in assay [1] (setting [7]); 88% (active) in assay [1] (setting [8]); 89.7% (active) in assay [1] (at 50.0 µM); 11% in assay [2] (setting [7]); 92% (active) in assay [2] (setting [8]); 88.1% (active) in assay [2] (at 50.0 µM). In addition, the growth inhibition is 8% in assay [3] (setting [7]); 93% (active) in assay [3] (setting [8]); 86.2% (active) in assay [3] (at 50.0 µM); 2% in assay [4] (setting [7]); 85% (active) in assay [4] (setting [8]); 84.2% (active) in assay [4] (at 50.0 µM). Further, the growth inhibition in assay [5] (setting [7]) is 17%; in assay [5] (setting [8]), 88% (active); in assay [5] (at 50.0 µM), 86% (active); in assay [6] (setting [7]), 77% (active); in assay [6] (setting [8]), 92% (active); in assay [6] (at 50.0 µM) it was 90.6% (active).

Consider `O=P(Nc1ccccc1)(Oc1ccccc1)N1CCN(c2ccccc2)CC1` (centres undefined), for which the growth inhibition in assay [1] (setting [7]) is 0%; in assay [1] (setting [8]) it was 97% (active); in assay [1] (at 50.0 µM), 71.2% (active); in assay [2] (setting [7]) it was -29%; in assay [2] (setting [8]) it was 96% (active); in assay [2] (at 50.0 µM), 80.7% (active). The growth inhibition is -32% in assay [3] (setting [7]); 97% (active) in assay [3] (setting [8]); 84.5% (active) in assay [3] (at 50.0 µM); 22% in assay [4] (setting [7]); 96% (active) in assay [4] (setting [8]); 85.9% (active) in assay [4] (at 50.0 µM). The growth inhibition in assay [5] (setting [7]) was 14%; in assay [5] (setting [8]) it was 96% (active); in assay [5] (at 50.0 µM), 87.2% (active); in assay [6] (setting [7]), -1%; in assay [6] (setting [8]), 96% (active); in assay [6] (at 50.0 µM) it was 86.5% (active).

Regarding `CCOC(=O)/C(=C\c1ccc(C(=O)OC)cc1)[Se]c1ccccc1`, the growth inhibition in assay [1] (setting [7]) was 13%; in assay [1] (setting [8]) it was 54%; in assay [1] (at 50.0 µM), 74% (active); in assay [2] (setting [7]), 6%; in assay [2] (setting [8]), 26%; in assay [2] (at 50.0 µM) it was 40.8%. The growth inhibition in assay [3] (setting [7]) was -3%; in assay [3] (setting [8]), 53%; in assay [3] (at 50.0 µM), 64.3%; in assay [4] (setting [7]), 3%; in assay [4] (setting [8]) it was 44%; in assay [4] (at 50.0 µM) it was 51.7%. For the same compound, the growth inhibition is 18% in assay [5] (setting [7]); 53% in assay [5] (setting [8]); 38.4% in assay [5] (at 50.0 µM); -11% in assay [6] (setting [7]); 64% in assay [6] (setting [8]); 58.8% in assay [6] (at 50.0 µM).

For `CN(/N=C/c1ccc(Cl)cc1)P(=O)(N1CC1)N1CC1`, the growth inhibition was 24% in assay [1] (setting [7]); 28% in assay [1] (setting [8]); -15.7% in assay [1] (at 50.0 µM); 14% in assay [2] (setting [7]); 17% in assay [2] (setting [8]); -12.2% in assay [2] (at 50.0 µM). In addition, the growth inhibition is 18% in assay [3] (setting [7]); 24% in assay [3] (setting [8]); -3.4% in assay [3] (at 50.0 µM); 31% in assay [4] (setting [7]); 20% in assay [4] (setting [8]); 11.7% in assay [4] (at 50.0 µM). The growth inhibition was 18% in assay [5] (setting [7]); 18% in assay [5] (setting [8]); -0.25% in assay [5] (at 50.0 µM); 23% in assay [6] (setting [7]); 28% in assay [6] (setting [8]); 0.65% in assay [6] (at 50.0 µM).

As for `NN1CCCC1C(=O)O` (centres undefined), the growth inhibition in assay [1] (setting [7]) was -1%; in assay [1] (setting [8]) it was 2%; in assay [1] (at 50.0 µM) it was 23.1%; in assay [2] (setting [7]), -2%; in assay [2] (setting [8]) it was -1%; in assay [2] (at 50.0 µM), 53.1%. Also, the growth inhibition in assay [3] (setting [7]) was 0%; in assay [3] (setting [8]), 0%; in assay [3] (at 50.0 µM), 28.2%; in assay [4] (setting [7]) it was 3%; in assay [4] (setting [8]) it was -2%; in assay [4] (at 50.0 µM) it was 76.2% (active). Also, the growth inhibition in assay [5] (setting [7]) was 4%; in assay [5] (setting [8]) it was -2%; in assay [5] (at 50.0 µM), 99.3% (active); in assay [6] (setting [7]), -1%; in assay [6] (setting [8]), 2%; in assay [6] (at 50.0 µM), 65.6%.

For `CCC[CH2][Sn]1([CH2]CCC)[O]C(=O)c2cccc(C)c2[O]1`, the growth inhibition in assay [1] (setting [7]) is 86% (active); in assay [1] (setting [8]), 96% (active); in assay [1] (at 50.0 µM), 96.7% (active); in assay [2] (setting [7]) it was 89% (active); in assay [2] (setting [8]), 98% (active); in assay [2] (at 50.0 µM), 97.7% (active). The growth inhibition in assay [3] (setting [7]) is 88% (active); in assay [3] (setting [8]) it was 94% (active); in assay [3] (at 50.0 µM) it was 96.3% (active); in assay [4] (setting [7]), 86% (active); in assay [4] (setting [8]) it was 97% (active); in assay [4] (at 50.0 µM) it was 93.3% (active). Moreover, the growth inhibition is 88% (active) in assay [5] (setting [7]); 97% (active) in assay [5] (setting [8]); 95.9% (active) in assay [5] (at 50.0 µM); 87% (active) in assay [6] (setting [7]); 95% (active) in assay [6] (setting [8]); 98.2% (active) in assay [6] (at 50.0 µM).

For the compound `CC(=O)[O][Hg][c]1ccccc1N`, the growth inhibition is 36% in assay [1] (setting [7]); 60% in assay [1] (setting [8]); 91.6% (active) in assay [1] (at 50.0 µM); 36% in assay [2] (setting [7]); 64% in assay [2] (setting [8]); 93.8% (active) in assay [2] (at 50.0 µM). The growth inhibition was 99% (active) in assay [3] (setting [7]); 99% (active) in assay [3] (setting [8]); 93.7% (active) in assay [3] (at 50.0 µM); 46% in assay [4] (setting [7]); 99% (active) in assay [4] (setting [8]); 92% (active) in assay [4] (at 50.0 µM). The growth inhibition was 99% (active) in assay [5] (setting [7]); 98% (active) in assay [5] (setting [8]); 92.1% (active) in assay [5] (at 50.0 µM); 22% in assay [6] (setting [7]); 35% in assay [6] (setting [8]); 91.7% (active) in assay [6] (at 50.0 µM).

Consider `CNC(=O)N1CN(c2ccccc2)C2(CCN(CCCC(=O)c3ccc(F)cc3)CC2)C1=O`, for which the growth inhibition in assay [1] (setting [7]) was -7%; in assay [1] (setting [8]) it was 31%; in assay [1] (at 50.0 µM), 51.5%; in assay [2] (setting [7]), -14%; in assay [2] (setting [8]), 23%; in assay [2] (at 50.0 µM), 37.9%. In addition, the growth inhibition in assay [3] (setting [7]) was -3%; in assay [3] (setting [8]), 40%; in assay [3] (at 50.0 µM), 68.3%; in assay [4] (setting [7]), 5%; in assay [4] (setting [8]), 67%; in assay [4] (at 50.0 µM) it was 70.3% (active). Moreover, the growth inhibition is 5% in assay [5] (setting [7]); 59% in assay [5] (setting [8]); 76% (active) in assay [5] (at 50.0 µM); -20% in assay [6] (setting [7]); 39% in assay [6] (setting [8]); 68.3% in assay [6] (at 50.0 µM).
